The text below walks through data of PubChem BioAssay (EPA / NIEHS).

Conditions in all cases: actives raise or lower the signal
Assay [1] is described as follows: CEETOX_H295R_OHPREG_noMTC: CeeTox H295R High-throughput Steroidogenesis Assay for OH-Pregnenolone (OHPREG), maximum tolerated concentration (MTC) filtered results only (AID 2283912). The procedure, abridged: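 Steroidogenesis in H295R cells (OECD 456, modified): after 48 h forskolin priming and 48 h chemical treatment, secreted 17alpha-hydroxypregnenolone is measured by HPLC-MS/MS. Activity is fitted in both directions against DMSO; concentrations are not filtered by MTT-based MTC.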

Assay [2] in a line: CEETOX_H295R_OHPROG_noMTC: CeeTox H295R High-throughput Steroidogenesis Assay for OH-Progesterone (OHPROG), maximum tolerated concentration (MTC) filtered results only (AID 2283914). The gist of the method:
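Forskolin 10 uM, 48 h prestim → test cmpd in DMSO (0.1% final), 48 h → medium MTBE extraction → LC-MS/MS quant of 17alpha-OH-progesterone. Bidirectional fit vs DMSO; no MTT-based MTC filtering.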

The nature of assay [3]: CEETOX_H295R_ESTRADIOL_noMTC: CeeTox H295R High-throughput Steroidogenesis Assay for Estradiol, maximum tolerated concentration (MTC) filtered results only (AID 2283919). The procedure, abridged: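 H295R human adrenal cells pre-stimulated 48 h with 10 uM forskolin, then exposed 48 h to chemical (0.1% DMSO final). Estradiol in medium measured by HPLC-MS/MS after MTBE extraction and dansyl derivatization; bidirectional fit versus DMSO, concentrations not MTT-filtered.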

Assay [4] can be described thus: CEETOX_H295R_ESTRONE_noMTC: CeeTox H295R High-throughput Steroidogenesis Assay for Estrone, maximum tolerated concentration (MTC) filtered results only (AID 2283921). The gist of the method:
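H295R cells prestimulated 48 h with 10 uM forskolin, then exposed 48 h to chemical in 0.1% DMSO; medium estrone measured by HPLC-MS/MS after MTBE extraction and dansyl derivatization, fitted bidirectionally versus DMSO without MTT-based MTC filtering.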

Assay [5] in a line: CEETOX_H295R_ANDR_noMTC: CeeTox H295R High-throughput Steroidogenesis Assay for Androstenedione (ANDR), maximum tolerated concentration (MTC) filtered results only (AID 2283915). The procedure, abridged:
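H295R cells, passage 10 or below, prestimulated 48 h with 10 uM forskolin, then exposed 48 h to chemical in 0.1% DMSO. Medium androstenedione extracted with MTBE, quantified by HPLC-MS/MS; concentrations not MTC-filtered; bidirectional fit versus DMSO.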

The nature of assay [6]: CEETOX_H295R_CORTISOL_noMTC: CeeTox H295R High-throughput Steroidogenesis Assay for Cortisol, maximum tolerated concentration (MTC) filtered results only (AID 2283916). The gist of the method:
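Cortisol secretion measured by LC-MS/MS after 48 h chemical treatment (final 0.1% DMSO) of forskolin-primed (10 uM, 48 h) H295R cells; gain or loss fitted relative to DMSO, without maximum-tolerated-concentration filtering.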

Assay [7] can be described thus: CEETOX_H295R_CORTIC_noMTC: CeeTox H295R High-throughput Steroidogenesis Assay for Corticosterone (CORTIC), maximum tolerated concentration (MTC) filtered results only (AID 2283917). The procedure, abridged:
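Following OECD 456 with minor changes, H295R cultures received 10 uM forskolin for 48 h, then test chemical at 0.1% DMSO for 48 h. Media steroids were extracted and measured by LC-MS/MS.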

Assay [8] in a line: CEETOX_H295R_DOC_noMTC: CeeTox H295R High-throughput Steroidogenesis Assay for DOC, maximum tolerated concentration (MTC) filtered results only (AID 2283918). The procedure, abridged: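 11-Deoxycorticosterone secreted by human adrenal H295R cells quantified by HPLC-MS/MS after 48 h chemical exposure (0.1% DMSO), following 48 h 10 uM forskolin prestimulation. Concentrations not filtered by MTT-derived MTC; bidirectional fitting.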

A short description of assay [9]: CEETOX_H295R_PROG_noMTC: CeeTox H295R High-throughput Steroidogenesis Assay for Progesterone (PROG), maximum tolerated concentration (MTC) filtered results only (AID 2283920). The procedure:
CEETOX_H295R is a cell-based, multiplexed-readout assay that uses H295R, a human adrenal gland cell line, with measurements taken at 48 hours after chemical dosing in a 96-well plate.CEETOX_H295R_PROG_noMTC is one of 12 assay component(s) measured or calculated from the CEETOX_H295R assay (11 hormones and 1 viability assay). It is designed to make measurements of hormone induction, a form of inducible reporter, as detected with absorbance signals by HPLC-MS-MS technology. The concentrations for these components have not been pre-filtered for the maximum tolerated concentration (MTC) based on the MTT assay (_noMTC).Data from the assay component CEETOX_H295R_PROG_noMTC was analyzed into 1 assay endpoint. This assay endpoint, CEETOX_H295R_PROG_noMTC, was analyzed with bidirectional fitting relative to DMSO as the negative control and baseline of activity. Using a type of inducible reporter, gain or loss-of-signal activity using HPLC-MS-MS was used to understand synthesis of Progesterone in H295R cell line at 48hr of chemical exposure, without filtering concentrations for maximum tolerated concentration (MTC). To generalize the intended target to other relatable targets, this assay endpoint is annotated to the steroid hormone intended target family, where the subfamily is progestagens.
Cell culture and media preparation procedures were conducted in accordance with OECD Test No. 456 guidelines, with minor modifications. H295R cells (ATCC CRL-2128) were expanded for 5 passages and frozen in batches in liquid nitrogen. Prior to the steroidogenesis assay, H295R cells were thawed and passed at least 4 times. The maximum passage was 10. Cells were maintained in a 1:1 mixture of DMEM/F12 supplemented with 5ml/L ITS+ Premix (BD Bioscience) and 12.5 ml/L Nu-Serum (BD Bioscience). After seeding cells into 96-well plates at 50-60% confluency, cells were allowed to adhere overnight. Prior to chemical testing, culture medium was replaced with 175 uL medium containing 10 uM forskolin to stimulate steroidogenesis for 48 hours. Following prestimulation, forskolin medium was replaced with medium containing test chemical solubilized in DMSO (ensuring a final concentration of 0.1% DMSO). Test chemicals were incubated for 48 hours, then the medium was removed and split into 2 vials containing approximately 75uL each, and stored at -80 C prior to hormone analysis. For steroid quantification, media samples were shipped to OpAns, LLC (Durham, NC) on dry ice, and samples were thawed to room temperature prior to liquid-liquid extraction. Steroid hormones were extracted from media samples using methyl tertbutyl ether (MTBE). An extra derivatization with dansyl chloride was included for estrogen (estrone and estradiol) detection only. Steroid hormones were separated by HPLC, eluted using a reverse phase C18 gradient with electrospray positive ionization, followed by quantification by tandem mass spectrometry (MS/MS). Data were acquired on a MassHunter Workstation Acquisition version B03.01 (Agilent Technologies, Inc.) and processed using MassHunter Quantitative Analysis for QQQ. Accuracy was determined for each hormone analyte from 3 standards to determine upper and lower limits of quantification (ULOQ and LLOQ, respectively) using a 7-point standard curve. Precision and accuracy of the extraction and quantification methods were calculated as the percent relative standard deviation (%RSD) of the spiked standards and percent spiked standard recovered, respectively. The goal was to achieve 100% accuracy (i.e., recover all spiked-in standard at quantification with minimal loss during run time) and good precision (i.e., have %RSD <15% to ensure reproducibility). Test medium was removed following chemical exposure, and cell viability was evaluated in the same wells by MTT. MTT procedures were as follows: after removal of test medium, 500 uL of 0.5 mg/ml of 3-[4,5-dimethylthiazol-2-y]2,5-diphenyltetrazoliumbromide solution was added to the cells. […]

A short description of assay [10]: CEETOX_H295R_TESTO_noMTC: CeeTox H295R High-throughput Steroidogenesis Assay for Testosterone (TESTO), maximum tolerated concentration (MTC) filtered results only (AID 2283924). The procedure:
CEETOX_H295R is a cell-based, multiplexed-readout assay that uses H295R, a human adrenal gland cell line, with measurements taken at 48 hours after chemical dosing in a 96-well plate.CEETOX_H295R_TESTO_noMTC is one of 12 assay component(s) measured or calculated from the CEETOX_H295R assay (11 hormones and 1 viability assay). It is designed to make measurements of hormone induction, a form of inducible reporter, as detected with absorbance signals by HPLC-MS-MS technology. The concentrations for these components have not been pre-filtered for the maximum tolerated concentration (MTC) based on the MTT assay (_noMTC).Data from the assay component CEETOX_H295R_TESTO_noMTC was analyzed into 1 assay endpoint. This assay endpoint, CEETOX_H295R_TESTO_noMTC, was analyzed with bidirectional fitting relative to DMSO as the negative control and baseline of activity. […]
Cell culture and media preparation procedures were conducted in accordance with OECD Test No. 456 guidelines, with minor modifications. […] For steroid quantification, media samples were shipped to OpAns, LLC (Durham, NC) on dry ice, and samples were thawed to room temperature prior to liquid-liquid extraction. […] Steroid hormones were separated by HPLC, eluted using a reverse phase C18 gradient with electrospray positive ionization, followed by quantification by tandem mass spectrometry (MS/MS). Data were acquired on a MassHunter Workstation Acquisition version B03.01 (Agilent Technologies, Inc.) and processed using MassHunter Quantitative Analysis for QQQ. Accuracy was determined for each hormone analyte from 3 standards to determine upper and lower limits of quantification (ULOQ and LLOQ, respectively) using a 7-point standard curve. Precision and accuracy of the extraction and quantification methods were calculated as the percent relative standard deviation (%RSD) of the spiked standards and percent spiked standard recovered, respectively. […] Test medium was removed following chemical exposure, and cell viability was evaluated in the same wells by MTT. […]

Calls of active or inactive are those of the source. Rule for the calls: active = hit-call score of the fitted dose curve at least 0.9, where 1 is the maximum; inactive = score below 0.9.

With `COC(=O)c1ccc(C(=O)OC)cc1`, the call in assay [1], in assay [2], in [3] and in assay [4] was inactive.
A word on the AC50: it is the concentration at which the activity in the assay is half-maximal. In the case of `CCCCCCCCCCOC(=O)c1ccccc1C(=O)OCCCCCCCC`, the half-maximal activity concentration (AC50) is 41.3 µM (active) in [1]; 40.4 µM (active) in assay [2]; 44 µM (active) in [5]; 33.3 µM (active) in assay [8]; 39.1 µM (active) in [9]; 43 µM (active) in assay [10]. Moreover, the result in assay [6], in assay [7], in [3] and in assay [4] was inactive.
In the case of `CCCCCC1C(=O)CCC1CC(=O)OC` (stereo not given), the call in [1], in assay [2] and in [9] was inactive.
Consider `CC(=O)OC/C=C(C)/C=C/C=C(C)/C=C/C1=C(C)CCCC1(C)C`, for which the call in assay [1], in assay [2], in [3] and in assay [4] was inactive. Further, in assay [9], the AC50 is 34 µM (active).
With `COC(=O)c1cccc(C(=O)OC)c1`, the outcome in assay [1], in [2], in assay [5], in assay [3], in assay [9] and in assay [4] was inactive. Moreover, in [10], the call was inactive.
For the compound `COc1cc(OC)c2ccc(=O)oc2c1`, the result in assay [1], in [5], in [3], in assay [9], in [4] and in assay [10] was inactive.
In the case of `COC(=O)C(C)Oc1ccc(Oc2ncc(C(F)(F)F)cc2Cl)cc1` (stereo not given), the AC50 in assay [1] is 14.1 µM (active); in [2] it was 1.86 µM (active); in assay [3], 23.5 µM (active); in assay [9], 35.1 µM (active); in assay [4], 27.9 µM (active).
